# According to the supplement of paper PMC11628255, “Interference of metal ions on the bioluminescent signal of firefly, Renilla, and NanoLuc luciferases in high-throughput screening assays” (Frontiers in Chemistry, 2024):
# ± gives the standard deviation of the averaged measurements.
# Tested on: firefly luciferase (FLuc)
# Test: residual bioluminescent signal relative to negative (DMSO) control; higher = less interference (more residual luciferase signal)
# Experimental: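 Purified luciferase (FLuc 10 nM + 10 uM D-luciferin; NLuc 10 pM + 10 uM furimazine; RLuc 50 pM + 2 uM coelenterazine) in 384-well plates; metal salt pre-incubated with enzyme 10 min at RT, substrate added and luminescence read after 10 min. Signal normalised to plate DMSO negative control (% N_VALUE = x/mean neg *100); triplicate wells at 0.01, 1 and 5 mM salt.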
# [1] = metal salt concentration 0.01 mM, HEPES conditions (100 mM HEPES, 5 mM MgSO4, 10 uM ATP, pH 7.5)
# [2] = metal salt concentration 0.01 mM, screening conditions (0.5 mM Tris, 50 mM glycine, 0.5 mM EDTA, 5 mM MgSO4, 10 uM ATP, pH 7.6)
# [3] = metal salt concentration 1 mM, HEPES conditions (100 mM HEPES, 5 mM MgSO4, 10 uM ATP, pH 7.5)
# [4] = metal salt concentration 1 mM, screening conditions (0.5 mM Tris, 50 mM glycine, 0.5 mM EDTA, 5 mM MgSO4, 10 uM ATP, pH 7.6)
# [5] = metal salt concentration 5 mM, HEPES conditions (100 mM HEPES, 5 mM MgSO4, 10 uM ATP, pH 7.5)
# [6] = metal salt concentration 5 mM, screening conditions (0.5 mM Tris, 50 mM glycine, 0.5 mM EDTA, 5 mM MgSO4, 10 uM ATP, pH 7.6)
Compound,residual bioluminescent signal [1],residual bioluminescent signal [2],residual bioluminescent signal [3],residual bioluminescent signal [4],residual bioluminescent signal [5],residual bioluminescent signal [6]
[Cl][Fe]([Cl])[Cl] [iron(III) chloride],15.5 ± 8.2%,1.32 ± 0.63%,1.09 ± 0.62%,0.712 ± 0.4%,1.9 ± 1.9%,0.29 ± 0.046%
O=S(=O)([O-])[O-].[Fe+2] [iron(II) sulfate],10.5 ± 3.6%,109 ± 9.9%,1.09 ± 0.23%,0.237 ± 0.14%,1.22%,0.237 ± 0.21%
O.O.O.O.O.O.O.O.O.O.O=S(=O)([O-])[O-].[Na+].[Na+] [sodium sulfate],81.9 ± 8.1%,73.4 ± 5.7%,51 ± 7.2%,70.4 ± 8.2%,20 ± 6.1%,51.1 ± 3.8%
O=C([O-])[O-].[Cs+].[Cs+] [caesium carbonate],85.2 ± 14%,93.8 ± 6.3%,91.6 ± 14%,103 ± 2.9%,79.4 ± 4.7%,56.2 ± 6.8%
